Experimental data published in PubChem BioAssay.
Inconclusive results are not listed. Active and inactive are the calls of the source.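 How the source made its calls, unless noted: active means growth inhibition above 25% in both replicates, a cutoff set 3 SD above the mean; inconclusive means above 25% in only one replicate; inactive means the rest.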

Columns and labels:
[1] = reducers of endogenous Her2 protein level, primary screen, SKBR3 breast tumor cells, AlphaScreen, ATP viability (AID 461;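 active means Her2 level under about 52% in both replicate screens, with viability over 70% of control, limit read from the data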;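 on Her2 level: lower value means less Her2 protein in the cells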;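 on viability: percent of carrier control wells set as 100% viability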); conditions: 18-24 h, measured here: SKBR3 viability, ATP luminescence, at 10 µM
[2] = biological target: Receptor tyrosine-protein kinase erbB-2 (Homo sapiens) (UniProt P04626); test: as above; conditions: 18-24 h, at 10 µM, stronger effect = lower value
Sequence of Receptor tyrosine-protein kinase erbB-2 (Homo sapiens) (P04626 whole entry, looked up): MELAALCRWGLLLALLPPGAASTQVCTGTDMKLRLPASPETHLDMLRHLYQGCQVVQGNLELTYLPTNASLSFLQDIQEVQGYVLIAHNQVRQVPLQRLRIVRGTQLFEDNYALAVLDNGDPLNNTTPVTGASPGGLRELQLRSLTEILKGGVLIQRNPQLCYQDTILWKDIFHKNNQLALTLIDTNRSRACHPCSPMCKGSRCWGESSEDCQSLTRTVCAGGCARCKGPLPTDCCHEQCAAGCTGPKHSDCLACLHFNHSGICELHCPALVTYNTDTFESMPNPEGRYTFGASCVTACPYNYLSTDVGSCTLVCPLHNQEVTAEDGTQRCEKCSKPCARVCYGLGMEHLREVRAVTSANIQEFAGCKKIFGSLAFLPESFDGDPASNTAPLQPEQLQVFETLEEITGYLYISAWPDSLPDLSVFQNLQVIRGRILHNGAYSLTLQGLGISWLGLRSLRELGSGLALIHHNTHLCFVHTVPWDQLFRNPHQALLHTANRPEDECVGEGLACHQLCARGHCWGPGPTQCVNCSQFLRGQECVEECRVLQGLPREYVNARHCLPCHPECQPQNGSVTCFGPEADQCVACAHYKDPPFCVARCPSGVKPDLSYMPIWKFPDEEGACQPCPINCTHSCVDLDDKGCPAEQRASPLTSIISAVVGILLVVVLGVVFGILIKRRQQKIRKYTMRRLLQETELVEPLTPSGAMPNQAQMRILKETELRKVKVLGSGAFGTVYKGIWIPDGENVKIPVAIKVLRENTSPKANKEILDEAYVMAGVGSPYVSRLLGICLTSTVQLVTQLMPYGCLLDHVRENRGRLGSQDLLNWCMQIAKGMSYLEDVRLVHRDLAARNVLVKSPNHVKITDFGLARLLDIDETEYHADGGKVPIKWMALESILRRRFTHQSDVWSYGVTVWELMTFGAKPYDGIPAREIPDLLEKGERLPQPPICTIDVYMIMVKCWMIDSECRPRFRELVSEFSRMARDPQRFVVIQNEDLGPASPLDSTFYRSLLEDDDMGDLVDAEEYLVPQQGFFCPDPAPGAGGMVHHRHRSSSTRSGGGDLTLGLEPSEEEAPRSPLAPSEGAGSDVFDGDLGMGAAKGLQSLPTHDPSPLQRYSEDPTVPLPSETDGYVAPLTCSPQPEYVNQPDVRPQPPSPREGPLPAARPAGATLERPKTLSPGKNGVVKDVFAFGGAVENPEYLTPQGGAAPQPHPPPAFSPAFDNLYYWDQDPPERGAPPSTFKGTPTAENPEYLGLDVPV

[3] = SK-BR-3 cell growth inhibitors, pilot screen, 24 h, human (AID 572;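 active means viability at or below 10% of carrier control in both of two separate runs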;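 further: compound exposure lasted between 18 and 24 h rather than exactly 24 h; 100% = carrier-treated control wells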); conditions: SK-BR-3 viability, CellTiter-Glo luminescence, at 10 µM, stronger effect = lower value
[4] = HUVEC growth inhibition – cell-based, human, primary screen (AID 575;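 active means viability at or below 30% in both replicate assays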;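 further: 100% = median of untreated cell wells with 0.1% DMSO on each plate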); conditions: HUVEC proliferation, CellTiter-Glo luminescence, 72 h; at 10 µM; stronger effect = lower value
[5] = growth inhibitors of H69AR lung tumor, primary screen, human, duplicate replicates (AID 580;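 active means viability at or under a set limit in both replicates, limit being median viability minus 3 SD, cut at about 48% in these data, passing the limit was not always enough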;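 further: 100% = mean luminescence of untreated wells and 0% = no signal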); conditions: H69AR lung tumor cells viability, ATP luminescence, 72 h; at 10 µM; stronger effect = lower value
[6] = reversal of MRP1-mediated doxorubicin resistance, pilot screen, H69AR cells, doxorubicin co-treatment (AID 601;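 active means viability loss from added drug above about 55%, and viability with drug at most 40%, in both replicates, limit read from the data, passing the limit was not always enough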); conditions: CellTiter-Glo, 72 h, at 10 µM; for differential viability (reversal): stronger effect = higher value
[7] = 384-well plate pilot, post-Golgi transport modulator project, inhibition of yeast transport mutant growth (AID 636; in the data active means inhibition above about 31%); conditions: absorbance 615 nm, about 18 h, stronger effect = higher value
[8] = growth suppression of yeast trafficking mutant, preliminary HTS, modulators of trafficking downstream of Golgi apparatus project, 1536-format plate, OD 615 nm (AID 637; in the data active means inhibition above about 30%); conditions: yeast transport mutant growth, absorbance 615 nm, 18 h; stronger effect = higher value
[9] = OD615 S. cerevisiae growth inhibition, permissive medium, pilot counter-assay, permissive growth control for S. cerevisiae lifespan shortening project (AID 705); conditions: OD615, 24 h, at 10 µM, stronger effect = higher value
[10] = Restrictive medium S. cerevisiae growth inhibition, OD615, pilot screen of yeast lifespan reduction project, restrictive growth control (AID 706;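 active means growth inhibition above a set limit, 3 SD over mean compound inhibition, in both replicates, cut at about 43% in these data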;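 further: modified DeaD lifespan yeast strain shifted to restrictive glucose medium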); conditions: OD615, 48 h, at 10 µM, stronger effect = higher value
[11] = viability gain of MRP-1-high H69AR cells under doxorubicin, pilot screen, MRP-1 activator project, CellTiter-Glo, duplicate (AID 807;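 active means viability increase at or above a cutoff of the median across tested compounds plus 3 SD, cut at about 8.5% in these data, passing the limit was not always enough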;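 further: compound pretreatment 18-22 h then 72 h combined with doxorubicin; 0% = doxorubicin alone and 100% = vehicle without doxorubicin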); conditions: H69AR viability with doxorubicin, CellTiter-Glo luminescence; at 10 µM; stronger effect = higher value
[12] = growth suppression of beta-catenin knockout HCT116, pilot screen, human colon tumor cells (AID 823;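 active means cell viability at or below a set limit in both duplicate runs, the limit being the all-compound median minus 4 SD, cut at about 23% in these data, passing the limit was not always enough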;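 further: 0% = wells killed by 20 µM Hyamine and 100% = untreated DMSO cell wells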); conditions: CellTiter-Glo, 60 h, at 10 µM, stronger effect = lower value
[13] = growth suppression of PTEN-deleted HCT116, pilot screen, cell-based, HCT116 clonal line, CellTiter-Glo (AID 824;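 active means viability at or below 27.92% in each of two runs, the all-compound median minus 4 SD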;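 further: 0% = 20 µM Hyamine control and 100% = vehicle cell control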); conditions: 60 h, at 10 µM, stronger effect = lower value
[14] = inhibitors of the yeast RAM network, pilot screen, dse1pr::URA3 reporter, 5-FOA selection (AID 869;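 active means inhibition over a set limit, the all-compound mean plus 3 SD, in both replicate runs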;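 further: 0% = DMSO wells with no growth and 100% = 10 µM 1-NA-PP1 with full growth; RAM network block rescues cells from 5-FOA so hits raise OD615 growth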); conditions: S. cerevisiae dse1pr::URA3 5-FOA growth, OD615, 2 d; at 10 µM; stronger effect = higher value; strain carries analog-sensitive mutant Cbk1 kinase
[15] = RAM signaling pathway blockade in yeast – S. cerevisiae, Pdr1DBD-CYC8 efflux-inhibited sensitized strain, primary screen (AID 1298;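 active means RAM network inhibition above 8.4% in each of two replicates, 3 SD over the compound average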;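 further: 0% = DMSO untreated cells without growth and 100% = 10 µM 1-NA-PP1 full growth; higher means more yeast growth rescued from 5-FOA killing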); conditions: S. cerevisiae cbk1-as DSE1-URA3 strain, 5-FOA growth OD615, 2 d; at 50 µM; stronger effect = higher value
[16] = H69AR cells + 2 uM doxorubicin, measured here: viability with 2 uM doxorubicin, stronger effect = lower value
[17] = H69AR cells, compound alone cytotoxicity

Compound	viability [1]	Her2 level [2]	viability [3]	viability [4]	viability [5]	differential viability (reversal) ([6]; H69AR cells + 2 uM doxorubicin)	viability [6, 16]	viability [6, 17]	inhibition [7]	inhibition [8]	growth inhibition [9]	growth inhibition [10]	viability increase [11]	viability [12]	viability [13]	inhibition [14]	RAM network inhibition [15]
COC(=O)c1ccsc1NC(=O)CN1C(=O)CCC1=O	83.5%	121% (inactive)	83.5% (inactive)	83.1% (inactive)	91.6% (inactive)	22.4% (inactive)	69.2%	91.6%	-1.33% (inactive)	15.7% (inactive)	-2.7% (inactive)	-9.07% (inactive)	-1.57% (inactive)	100% (inactive)	98.7% (inactive)	-0.08% (inactive)	0.15% (inactive)
CCCCN(C)C(=O)c1ccc(CS(=O)(=O)c2ccccc2C)o1	93%	86.5% (inactive)	93% (inactive)	120% (inactive)	81.3% (inactive)	-5.93% (inactive)	87.2%	81.3%	1.28% (inactive)	-2.17% (inactive)	6.16% (inactive)	14.7% (inactive)	-1.67% (inactive)	93.8% (inactive)	91.7% (inactive)	-0.45% (inactive)	3.61% (inactive)
Cc1c(NC(=O)C2CCCCN2S(=O)(=O)c2ccc(Cl)cc2)c(=O)n(-c2ccccc2)n1C (stereo not given)	112%	120% (inactive)	112% (inactive)	90.1% (inactive)	91.3% (inactive)	-6.92% (inactive)	98.2%	91.3%	-3.47% (inactive)	-1% (inactive)	-2.56% (inactive)	-1.4% (inactive)	-1.13% (inactive)	96.9% (inactive)	103% (inactive)	0.76% (inactive)	-0.87% (inactive)
Cc1c(C(=O)OC2CCC(C)CC2)[nH]c2c1C(=O)CCC2 (stereo not given)	69.5%	78% (inactive)	69.5% (inactive)	87.6% (inactive)	86.8% (inactive)	-4.38% (inactive)	91.2%	86.8%	5.07% (inactive)	1.97% (inactive)	-11.8% (inactive)	-6.09% (inactive)	2.52% (inactive)	97.7% (inactive)	92.9% (inactive)	1.67% (inactive)	3.39% (inactive)
CCc1ccccc1NC(=O)c1cnc2n(c1=O)CCS2	90.5%	90% (inactive)	90.5% (inactive)	95% (inactive)	91.6% (inactive)	3.48% (inactive)	88.1%	91.6%	-1.33% (inactive)	-4.26% (inactive)	-7.06% (inactive)	1.6% (inactive)	3.48% (inactive)	90.9% (inactive)	97% (inactive)	1.32% (inactive)	5.66% (inactive)
COCCN(CCOC)c1ncnc2c1cnn2-c1ccccc1	112%	99% (inactive)	112% (inactive)	88.4% (inactive)	86.6% (inactive)	-6.92% (inactive)	93.5%	86.6%	-4.8% (inactive)	4.33% (inactive)	-5.8% (inactive)	1.92% (inactive)	1.43% (inactive)	107% (inactive)	98.5% (inactive)	0.505% (inactive)	3.39% (inactive)
CC(C)c1nnc(NC(=O)Cc2cccs2)s1	106%	92% (inactive)	106% (inactive)	106% (inactive)	96.7% (inactive)	6.08% (inactive)	90.6%	96.7%	-2.53% (inactive)	1.48% (inactive)	-2.5% (inactive)	-0.8% (inactive)	-0.07% (inactive)	99.5% (inactive)	94.8% (inactive)	2.64% (inactive)	0.83% (inactive)
CC(=O)N1c2c(cc(Br)cc2S(=O)(=O)NCC2COc3ccccc3O2)CC1C (stereo not given)	97.5%	85% (inactive)	97.5% (inactive)	88.9% (inactive)	81.7% (inactive)	-2.64% (inactive)	84.3%	81.7%	-5.34% (inactive)	-2.06% (inactive)	-0.935% (inactive)	8.23% (inactive)	0.21% (inactive)	83.2% (inactive)	81% (inactive)	0.495% (inactive)	0.61% (inactive)
CC(=O)Nc1cccc(Oc2nc(C)cc(C)c2C#N)c1	96.5%	106% (inactive)	96.5% (inactive)	94.1% (inactive)	87.3% (inactive)	-4.33% (inactive)	91.7%	87.3%	-2% (inactive)	0.5% (inactive)	-17.1% (inactive)	-19.5% (inactive)	2.21% (inactive)	107% (inactive)	102% (inactive)	1.34% (inactive)	0.78% (inactive)
Cc1nc2ccccc2c2oc(C(=O)NCCN3CCCCC3C)cc12 (stereo not given)	81%	94% (inactive)	81% (inactive)	99.5% (inactive)	93.1% (inactive)	-6.12% (inactive)	99.2%	93.1%	-3.46% (inactive)	-3% (inactive)	-3.45% (inactive)	0.34% (inactive)	-2.08% (inactive)	66.4% (inactive)	70.6% (inactive)	1.77% (inactive)	-0.67% (inactive)
